# From PubChem
# RORgamma inh: qHTS for inhibitors of ROR gamma transcriptional activity; Nuclear receptor ROR-gamma (Mus musculus), P51450; Drosophila S2 Gal4-RORgamma UAS-luciferase reporter, 20 h; Potency, µM (titrated, usually from 53.6 µM), for inactives: top-dose activity change, negative = inhibition, hits mostly inhibitors; 5.4% of 310,000 active; also: potency is read from the fitted curve at half-maximal effect; % is scaled to controls: 0 for no effect and ±100 for the full control effect; nearly all actives have a fitted effect of over 60% in size
# Target sequence (P51450 whole entry, looked up, the tested form may be a part): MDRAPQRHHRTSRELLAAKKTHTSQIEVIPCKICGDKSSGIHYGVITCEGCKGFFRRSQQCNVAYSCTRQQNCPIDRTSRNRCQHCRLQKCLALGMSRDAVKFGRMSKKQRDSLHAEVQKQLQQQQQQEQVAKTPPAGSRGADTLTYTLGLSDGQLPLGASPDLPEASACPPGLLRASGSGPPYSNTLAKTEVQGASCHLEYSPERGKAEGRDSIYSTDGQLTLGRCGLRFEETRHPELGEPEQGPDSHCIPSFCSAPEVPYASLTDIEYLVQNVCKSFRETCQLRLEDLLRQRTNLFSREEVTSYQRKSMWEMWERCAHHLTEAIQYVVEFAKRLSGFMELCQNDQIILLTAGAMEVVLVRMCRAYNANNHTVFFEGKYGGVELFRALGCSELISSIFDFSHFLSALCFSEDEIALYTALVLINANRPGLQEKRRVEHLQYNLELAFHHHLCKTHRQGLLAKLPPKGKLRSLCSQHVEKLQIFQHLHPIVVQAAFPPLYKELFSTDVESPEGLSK
#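 Stable Schneider cell line, Gal4 DNA-binding domain fused to ROR gamma, UAS-luciferase. Cmpd 1 hr RT → CuSO4 700 uM final → 20 hr RT → luciferase reagent 10 min → luminescence.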
# MBNL1-CUG inh: qHTS Assay for Inhibitors of MBNL1-poly(CUG) RNA binding. Muscleblind-like protein 1 (Homo sapiens), Q9NR56. TR-FRET MBNL1-His/biotin-(CUG)12 binding, 665/545 ratio. Potency, µM (top dose mostly 57.5 µM), for the others: at the top dose activity change, negative = inhibition, hits mostly inhibitors. 0.036% of 280,000 active. AID 2675, 2010; active = well fitted inhibition curve with a large enough effect in the signal ratio, with a control signal flat, not every such curve was filed as active; inconclusive = small, poorly fitted or top-dose-only effect, or effect the other way, or a change in a side signal; inactive = no such curve, though single readings can be large or run the other way; the % refers to the signal ratio; also: potency is read from the fitted curve at half-maximal effect; % is scaled to controls: 0 for no effect and ±100 for the full control effect
#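 TR-FRET readout: Ex 340 nm, 665/545 nm emission ratio, normalized to buffer-only (basal) and MBNL1-(CUG)12 controls. Complex of MBNL1-His with Biotin-(CUG)12, compounds 92 nM–58 uM, incubated 60 min at room temperature.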
# CBFb-RUNX1 inh: qHTS Assay for Compounds Blocking the Interaction Between CBF-beta and RUNX1 for the Treatment of Acute Myeloid Leukemia; Runt-related transcription factor 1 (Homo sapiens) + Core-binding factor subunit beta …; AlphaScreen CBFb-His/RUNX1-biotin binding, biochemical; Potency, µM (doses to about 59.8 µM), inactives show top-dose activity, negative = inhibition, usual class: inhibitors; 230,000 tested, under 10 active; AID 1477, 2009; also: % of control where 0% means no effect
#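 Bead-based AlphaScreen assay; binding partners His-tagged CBF-beta and biotinylated RUNX1 at 30 nM each. Compound exposure 15 min after a 20-min protein preincubation; bead step 90 min; all steps at room temperature.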
# CtBP-E1A blk: qHTS Assay for Inhibitors of the CtBP/E1A Interaction. AlphaScreen GST-E1A/His-CtBP binding, 1536-well; stronger effect = lower value. activity change, % (concentration not given with the values). 0.49% of 340,000 active. AID 651724, 2012; in the data active = activity change below about -65%; inconclusive = mostly about -30% to -63%; also: % is scaled to controls: 0 for no effect and ±100 for the full control effect
#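 Protein mix (5X: 125 nM each GST-E1A, His-CtBP) was incubated with pinned compound 2 h at 37 deg C in dark, in 50 mM Tris pH 8.0 buffer with 300 mM NaCl. Glutathione donor and nickel acceptor beads followed; AlphaScreen signal read after 1 h.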
# VP16 counter: VP16 counterscreen qHTS for inhibitors of ROR gamma transcriptional activity | Potency, µM (top dose mostly 53.6 µM), inactives show at the highest dose activity, negative = inhibition, most hits filed as inhibitors | 3.5% of 310,000 active | AID 2546, 2010 | Drosophila S2 Gal4-VP16 UAS-luciferase, luminescence, 20 h;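 also: Gal4-VP16 expression switched on by copper sulfate through the metallothionein promoter; potency is read from the fitted curve at half-maximal effect; % is scaled to controls: 0 for no effect and ±100 for the full control effect; nearly all actives have a fitted effect of over 50% in size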
# Six1-Eya2 inh: qHTS Assay for Inhibitors of the Six1/Eya2 Interaction; Homeobox protein SIX1 (Homo sapiens) + Protein phosphatase EYA2 (Homo sapiens), …; 0.56% of 360,000 active; activity change, % (concentration not given with the values); AlphaScreen GST-Six1/His-Eya2 binding, biochemical; stronger effect = lower value; in the data active = activity change below about -65%; inconclusive = mostly about -30% to -63%; also: % is scaled to controls: 0 for no effect and ±100 for the full control effect
#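 Compounds are tested against tagged Six1 and Eya2 proteins bridged by glutathione donor and nickel acceptor beads; after a one-hour incubation at 37 °C without light, AlphaScreen emission is recorded.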
# Active calls of the source: *; ? = inconclusive; / = no result given; [ ] = remark or other dose. Hits are enriched below; roughly 5.5% of the tested compounds scored in any of these assays. Unless noted, calls follow the shape of the dose curve; as a rule, active = well fitted curve in the direction sought with a large enough effect; inconclusive = small, poorly fitted or top-dose-only effect, or another doubt; inactive = no such curve, though single readings can be large; an effect the other way counts as inactive or inconclusive.
SMILES,RORgamma inh,MBNL1-CUG inh,CBFb-RUNX1 inh,CtBP-E1A blk,VP16 counter,Six1-Eya2 inh
COc1cccc(-c2nn(-c3ccccc3)cc2C(=O)Nc2nccs2)c1,6.3µM*,0%,7%,-9,18µM*,-10
COc1ccc(OC)c(NS(=O)(=O)c2ccc(Br)s2)c1,16%,-17%,-11%,/,-6%,/
Cn1cnc([N+](=O)[O-])c1Oc1cccc(O)c1,-30%,11%,-3%,2,13µM*,1
CCOc1cc(NC(=S)Nc2ccccc2)c(OCC)cc1NC(=O)c1ccc(OC)cc1,4µM*,1%,-9%,-17,11µM*,-13
CCN(C(=O)c1ccc(NC(=O)Cc2ccccc2)cc1)c1ccccc1,?,0%,/,2,6%,-1
CN=c1scc(-c2ccccc2F)n1/N=C/c1ccc[nH]1,0.022µM*,10%,17%,-24,0.63µM*,-28
O=C(CC(Nc1cccc(Cl)c1Cl)C(=O)O)c1ccccc1 (configuration not stated),11µM*,-2%,-2%,12,26%[10 µM],-3
O=C(NC1CCCCC1)C(=S)NCCc1ccccc1,20%,0%,22%,9,2%,3
CC1CC(C)CN(C(=S)Nc2ccc(OC(F)F)cc2)C1 (configuration not stated),11µM*,-6%,5%,1,?,9
CC(C)OC(=O)C1OC1(C)c1ccccc1 (configuration not stated),/,/,/,-3,/,-3
CC(=O)c1ccc(Nc2nc(N3CCOCC3)nc(N3CCOCC3)n2)cc1,?,1%,/,5,20%,-2
Cc1ccc(-c2nnc(NC3CCCC3)s2)cc1,11µM*,5%,/,7,?,8
NC(=S)N/N=C\c1c(OCc2ccccc2Cl)ccc2ccccc12,1.1µM*,/,-27%,-8,3.2µM*,-25
CCOc1cccc(/C=C/c2ccc3cccc(O)c3n2)c1O,3.5µM*,21%,/,-12,?,-8
CCOc1ccc(-n2cc(-c3ccccc3)c3c(=O)[nH]cnc32)cc1,-16%,-4%,-6%,12,-6%,1
Cc1cccc(C)c1OCC(O)CNC(C)C (configuration not stated),5%,-12%,-1%,-2,-6%,10
CCCCN(CC)S(=O)(=O)c1ccc(C(=O)Nc2nnc(COC)o2)cc1,1.3µM*,-10%,-2%,-13,3.2µM*,-14
CCn1c(=O)c2sccc2n(CC(=O)NC2CCCC2)c1=O,1%,0%,/,-9,-5%,7
Cc1cc(-c2cc(C(=O)NCc3ccccc3)on2)nc(S(C)(=O)=O)n1,5µM*,-2%,3%,-24,?,10
Cc1[nH]n(-c2ccccc2)c(=O)c1C(C[N+](=O)[O-])c1ccccc1Cl (configuration not stated),7%,0%,-6%,-1,14%,6
CCNC(=S)NNC(=O)c1cc(C2CC2)nc2ccccc12,0.71µM*,-4%,0%,-1,?,-1
Cc1nn(-c2ccccc2)c2c1C1(C(=O)N(C)c3ccccc31)C(C#N)=C(N)O2 (configuration not stated),11µM*,8%,-3%,-8,?,0
CCOC(=O)c1c(S(=O)(=O)N(C)Cc2ccccc2)c(C)n(C)c1C,-2%,-2%,/,-15,1%,-11
CCN1C(c2ccc(F)cc2)=CS/C1=C(/C#N)c1nnc2n1-c1ccccc1SC2,/,/,/,-7,/,-12
Cc1ccc(C2=NS(=O)(=O)N(C)C(C(=O)Nc3cc(C)n(CC(=O)N4CCCCC4)n3)=C2)cc1,0%,25%,/,0,-8%,0
SMILES,RORgamma inh,MBNL1-CUG inh,CBFb-RUNX1 inh,CtBP-E1A blk,VP16 counter,Six1-Eya2 inh
Cc1ccc(C)c(NC(=S)NCc2ccc3[nH]c4c(c3c2)CCCC4)c1,2µM*,27%,?,-21,6.3µM*,?
Cc1cc(OCC(=O)NNC(=S)NCC2CCCO2)cc(C)c1Cl (configuration not stated),3.2µM*,-1%,/,-9,6.3µM*,-10
S=C1SCN(Cc2ccco2)CN1Cc1ccco1,2.5µM*,-2%,4%,-2,3.2µM*,-7
S=c1[nH]nc(COc2ccccc2)n1/N=C/c1cccc(Br)c1,-42%,-3%,/,-8,-21%,-3
S=C(Nc1ccccc1Cl)N(Cc1cccnc1)Cc1ccco1,-17%,-3%,3%,0,8%,-4
CC(C(=O)N1CCCC1)N1CCN(S(=O)(=O)c2ccc(C(C)(C)C)cc2)CC1 (configuration not stated),/,/,/,/,/,6
O=[N+]([O-])c1cc2c(cc1/C=N/Nc1nc(Nc3ccccc3)nc(N3CCCCC3)n1)OCO2,3.2µM*,14%,-5%,-6,0%,-12
Cc1ccc(-c2noc(-c3cc4ccccc4oc3=O)n2)cc1,9%,-1%,2%,1,1%,1
CCNC(=S)Nc1ccc(N(c2ccccc2)C(C)C)cc1,-44%,1%,-8%,-14,-2%,-13
Nc1nc(C(c2ccccc2)c2ccccc2)cs1,0%,0%,/,-11,-5%,-5
COCCC1CCCCN1C(=O)c1cc(COc2ccc(-n3cncn3)cc2)on1 (configuration not stated),0%,-3%,/,-8,8.9µM*,13
COc1ccc(C(=O)C(C)C(C)=O)c(OCc2ccccc2)c1OC (configuration not stated),/,/,/,-10,/,14
CCCn1c(=S)[nH]c2cc(C(=O)N3CCN(C(=O)OCC)CC3)ccc2c1=O,-44%,6%,/,1,0%,-1
CCn1cc(C2=NC(c3ccccc3)CO2)c2ccccc21 (configuration not stated),10µM*,-9%,-4%[2.36 µM],-11,-9%,13
O=[N+]([O-])c1cc(Cl)ccc1Nc1ccccc1,18%,?,/,/,3%,-78*
Cc1cccc(NC(=O)CN2CCN(C(=O)c3ccc(OCc4cn5ccccc5n4)cc3)CC2)c1C,/,/,/,-3,/,-1
